In PubChem BioAssay AID720504 (National Center for Advancing Translational Sciences (NCATS), 2013) one finds max response, negative = inhibition and Potency data, which are given here for 59 molecules.

Out of some 360,000 compounds screened, about 10,000 (2.8%) were called active. Roughly 4% stayed inconclusive and do not appear here. The list comes from a sample in which actives are over-represented; it also holds similar structures and randomly drawn compounds. Unmarked numbers belong to inactive results. Calls come from the whole dose curve; as a rule, active = well fitted inhibition curve with a large enough effect; inconclusive = small, poorly fitted or top-dose-only effect; inactive = flat fitted curve, though single readings scatter.
% is set by controls: 0 for no effect and ±100 for the full control effect; potency is the fitted concentration of half-maximal effect.

The target in this assay is Serine/threonine-protein kinase PLK1 (Homo sapiens) (UniProt P53350). Put plainly: qHTS for Inhibitors of PLK1-PDB (polo-like kinase 1 - polo-box domain): Primary Screen. For max response, negative = inhibition: series mostly up to about 57 µM. Note: nearly all actives have a fitted effect of over 65% in size. The settings on record: Plk1 PBD binding of FITC phosphopeptide, fluorescence polarization.
Chain of Serine/threonine-protein kinase PLK1 (Homo sapiens) (P53350 whole entry, looked up, the tested form may be a part): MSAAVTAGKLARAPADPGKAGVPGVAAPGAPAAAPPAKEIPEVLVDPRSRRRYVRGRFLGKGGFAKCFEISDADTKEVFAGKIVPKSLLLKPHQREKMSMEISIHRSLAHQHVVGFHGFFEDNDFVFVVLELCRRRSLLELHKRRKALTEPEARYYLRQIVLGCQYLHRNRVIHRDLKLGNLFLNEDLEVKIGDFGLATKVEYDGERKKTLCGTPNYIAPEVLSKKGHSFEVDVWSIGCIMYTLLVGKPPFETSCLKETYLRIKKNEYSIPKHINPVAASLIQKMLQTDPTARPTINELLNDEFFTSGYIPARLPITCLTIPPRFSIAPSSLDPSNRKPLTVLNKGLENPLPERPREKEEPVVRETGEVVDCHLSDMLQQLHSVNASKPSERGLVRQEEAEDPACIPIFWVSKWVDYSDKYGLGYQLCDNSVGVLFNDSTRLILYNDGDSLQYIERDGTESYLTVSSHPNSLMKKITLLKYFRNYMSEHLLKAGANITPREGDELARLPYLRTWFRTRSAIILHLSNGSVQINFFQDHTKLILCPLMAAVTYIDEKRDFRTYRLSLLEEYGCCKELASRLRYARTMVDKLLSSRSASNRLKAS
For `O=C(CC[C@H]1O[C@@H](n2ccc(=O)[nH]c2=O)[C@H](O)[C@@H]1O)N[C@H](Cc1ccccc1)C(=O)NCc1ccco1`, the max response, negative = inhibition was -11.9%.

Regarding `COc1cccc(CN2CCC(C(=O)NC(c3ccc4c(c3)OCO4)c3ccccn3)CC2)c1` (centres undefined), the max response, negative = inhibition was 1.25%.

For the molecule `COCC(=O)N(C)C[C@H]1Oc2cc(Br)ccc2S(=O)(=O)N([C@H](C)CO)C[C@H]1C`, the max response, negative = inhibition was 4.87%.

With `CC1(C(=O)NS(=O)(=O)c2ccc(C#N)cc2)CCN1C(=O)c1ccc(C2CCCCC2)cc1` (centres undefined), the max response, negative = inhibition is -18.9%.

As for `COc1ccc(NC(=O)C2(C)Cc3c(-c4cccc(NC(C)=O)c4)ccnc3O2)cc1OC` (centres undefined), the max response, negative = inhibition was -12.3%.

Turning to `CCc1n[nH]c(=S)n1/N=C/c1c[nH]c2ccc(Br)cc12`, the Potency is 33.6 µM (active).

On to `CC(C)Nc1ncnc2c1ncn2[C@H]1CN(Cc2ccncc2)C[C@@H](CO)O1`, for which the max response, negative = inhibition was 0.157%.

`CCOc1ccc(CCN2C(=S)N([C@@H](CC(C)C)CN3CCC[C@@H]3CN3C(=S)NC[C@@H]3Cc3ccc(O)cc3)C[C@@H]2Cc2ccc(O)cc2)cc1`: the max response, negative = inhibition is 5.13%.

As for `O=[N+]([O-])c1cccc2ncccc12`, the Potency was 3.77 µM (active).

As to `Cc1csc(SCC(=O)Nc2ccc(C)c(S(=O)(=O)N(C)C)c2)n1`, the max response, negative = inhibition was -2.14%.

As for `CC(Sc1nnnn1C)C(=O)NC(=O)NC1CCCCC1` (centres undefined), the max response, negative = inhibition is -1.5%.

As to `CCCC(=O)N1CCC1(C)C(=O)NCc1ccc(C(C)C)cc1` (centres undefined), the max response, negative = inhibition is -11.6%.

In the case of `Cc1cccc(C)c1NC(=O)COC(=O)c1c(C)nn(-c2ccccc2)c1C`, the max response, negative = inhibition was 2.85%.

Take `CCN(C(=O)COC(=O)Cc1c(F)cccc1Cl)c1c(N)n(Cc2ccccc2)c(=O)[nH]c1=O`: the max response, negative = inhibition was 4.8%.

`CC1=C/C(=N\OS(=O)(=O)c2ccccc2)C=CC1=O`: the Potency was 1.26 µM (active).

`COc1ccc(C(=O)C2CCCN(C(=O)c3ccc(OC)o3)C2)c(C)c1` (centres undefined): the max response, negative = inhibition is -27.3%.

For the molecule `COc1cccc(-n2c(=S)sc3c(=O)n(-c4ccccc4OC)c(SCC4OCCO4)nc32)c1`, the max response, negative = inhibition was 4.69%.

As to `CC(=O)C1=CCC(c2ccccc2)N(S(=O)(=O)c2ccc(C)cc2)C1` (centres undefined), the max response, negative = inhibition was -15.4%.

For `O=C(NCCS(=O)(=O)N1CCN(c2ccccc2F)CC1)c1ccc(Br)o1`, the Potency was 15 µM (active).

With `CCC(Oc1ccccc1)C(=O)NCc1cccnc1` (centres undefined), the Potency was 18.9 µM (active).

As to `CC(=O)Nc1cc(-c2ccccc2N(C)C)cn2c(-c3ccc(F)c(Cl)c3)cnc12`, the max response, negative = inhibition was -6.53%.

For the molecule `CCC(=O)Nc1sc(C(=O)N2CCCCC2)c(C)c1C#N`, the max response, negative = inhibition is 0.524%.

Regarding `OCC[C@H]1C[C@@H](O)[C@H](O)[C@@]2(OCCc3ccccc32)O1`, the Potency is 21.2 µM (active).

As to `Cc1ccc(C(=O)NCC(=O)NC2CC2)cc1`, the max response, negative = inhibition is -13.7%.

With `CCOC(=O)C1=C(C)Nc2sc(C(=O)c3ccc(Br)cc3)c(N)c2C1c1ccc(C(=O)OC)cc1` (centres undefined), the max response, negative = inhibition was 3.24%.

Regarding `COc1ccc(C(=O)CCc2ccccc2O)c(OC)c1`, the max response, negative = inhibition is -0.281%.

With `COc1ccc(C2CC(c3ccc([N+](=O)[O-])cc3)=NN2C(C)=O)cc1` (centres undefined), the max response, negative = inhibition was -7.83%.

As for `COc1ccc(OC)c(-n2c(=S)[nH]c3cc(C(=O)N4CCCCC4)ccc3c2=O)c1`, the max response, negative = inhibition is 2.08%.

Consider `C=CCOc1ccccc1CNn1c(C)n[nH]c1=S`, for which the max response, negative = inhibition was -12.8%.

For `CCc1cccc(C)c1NC(=O)COC(=O)CNC(=O)c1cccs1`, the max response, negative = inhibition was -0.37%.

Turning to `COc1c(C(=O)N2CCCC2)ccc2ccccc12`, the max response, negative = inhibition is -0.934%.

`O=Nc1c(O)cc(O)c2ccccc12`: the max response, negative = inhibition was -5.49%.

On to `COCCNC(=O)C1C(=O)Nc2ccccc2C(=O)N1c1ccc2c(c1)OCCO2` (centres undefined), for which the max response, negative = inhibition is -3.12%.

With `C[C@@H]1CN([C@@H](C)CO)C(=O)CCCn2nncc2CO[C@H]1CN(C)Cc1ccc(C(F)(F)F)cc1`, the max response, negative = inhibition is -1.98%.

Consider `S=C(c1ccc(-c2ccccc2)o1)N1CCCCC1`, for which the Potency is 9.47 µM (active).

Regarding `O=C(CN1C(=O)/C(=C\c2ccccc2F)SC1=S)Nc1nc2ccccc2s1`, the max response, negative = inhibition is -28.6%.

Consider `CC(C)n1c(=S)[nH]c2cc(C(F)(F)F)ccc21`, for which the max response, negative = inhibition is -24.5%.

Consider `Cc1nc2ccc(NC(=S)N3CCC(C)CC3)cc2nc1C`, for which the max response, negative = inhibition is 0.665%.

With `O=C(COC(=O)Cc1ccc(Cl)cc1Cl)NCc1ccco1`, the max response, negative = inhibition is -7.73%.

Consider `COC(=O)[C@]12CCCCC=C1N(CCC1=CCCCC1)C(=O)[C@H](CC(=O)NCC1CCCCC1)C2`, for which the max response, negative = inhibition is -2.73%.

With `CCOc1ccc(CCN2C(=O)C(=O)N([C@@H](Cc3ccc(O)cc3)CN3CCC[C@H]3CN3C(=O)C(=O)NC[C@@H]3CC(C)C)C[C@@H]2Cc2ccccc2)cc1`, the max response, negative = inhibition was -15%.

For the molecule `COc1ccc(C(=O)N2CCC(C(=O)Nc3ccc(C)cc3)CC2)cc1`, the Potency was 3.36 µM (active).

Consider `Cc1cccc(C)c1NC(=O)C1CCCN1C(=O)OC(C)(C)C` (centres undefined), for which the Potency was 23.8 µM (active).

`COc1ccc(-n2cc(-c3ccccc3)c3c(=S)nc[nH]c32)cc1`: the max response, negative = inhibition was -12.3%.

Turning to `CCCNC(=O)c1cc2c(c(-c3cccc(-c4ccc(C#N)cc4)c3)n1)[C@@H](CCO)N(C(=O)CC)C2`, the max response, negative = inhibition is -12.5%.

Turning to `COc1cc(/C=N/Nc2ccc(C)cc2)cc(Br)c1O`, the Potency was 29.9 µM (active).

In the case of `C[C@H](CO)N1C[C@H](C)[C@@H](CN(C)C(=O)c2cnccn2)Oc2ncc(Br)cc2C1=O`, the max response, negative = inhibition is -5.95%.

As for `Oc1c(C(c2ccccn2)N2CCOCC2)ccc2cccnc12` (centres undefined), the Potency is 9.47 µM (active).

For `C[C@H](NC(=O)[C@@H]1CCCN1C(=O)[C@@H]1CCCN1C(=O)c1ccccc1)c1ccccc1`, the max response, negative = inhibition was -0.0066%.

With `CC(C)NC(=O)C1(C)CCCCCN1C(=O)c1ccc(-c2ccccc2)cc1` (centres undefined), the max response, negative = inhibition is -8.92%.

As to `COc1cc(C(=O)CCc2ccc3c(c2)OCO3)cc(OC)c1OC`, the max response, negative = inhibition is -9.68%.

For `COCCCn1c(C(=O)NC2CCCCC2)cc2c(=O)n3cccc(C)c3nc21`, the max response, negative = inhibition was -6.64%.

With `COc1ccc(C(=O)NCc2nnc(SCCOc3ccccc3)n2C)cc1`, the Potency was 16.8 µM (active).

For `C[C@H](CO)N1C[C@H](C)[C@H](CN(C)C(=O)c2ccncc2)OCc2ccccc2-c2c(n(C)c3ccccc23)C1=O`, the max response, negative = inhibition was -5.78%.

As for `COc1ccc(C(c2nnnn2C2CCCC2)N2CCN(C/C=C/c3ccccc3)CC2)cc1` (centres undefined), the max response, negative = inhibition is -9.92%.

Take `Fc1ccc(COc2ccc(-c3nnco3)cc2)cc1`: the max response, negative = inhibition is 2.81%.

As for `CN(C)C(=O)c1cccc(-c2cnc3c(NC=O)cc(-c4ccc(C(=O)N5CCOCC5)cc4)cn23)c1`, the max response, negative = inhibition was -14.7%.

In the case of `Cc1ccc(C(=O)N2CCCCCC2)cc1Br`, the Potency is 26.7 µM (active).

In the case of `COc1ccc2[nH]c3c(C)c4cc[n+](C)cc4c(C)c3c2c1`, the max response, negative = inhibition was -4.23%.
